Bioassay records (PubChem BioAssay)
USP30 block: human USP30 deubiquitinase inhibition | Q70CQ3 | purified USP30, Ub-rhodamine cleavage fluorescence | inhibition, % at 25 µM | 47,000 tested, 5.3% active
USP8 block: inhibitors of human USP8 deubiquitinase; P40818; purified USP8, Ub-rhodamine cleavage fluorescence, 30 min; inhibition, % at 20 µM; 47,000 tested, 4.2% active; AID 1645853
USP10 inh: inhibitors of human USP10 deubiquitinase; purified USP10, Ub-rhodamine fluorescence, 60 min; inhibition, % at 20 µM; 47,000 tested, 1.1% active; Q14694
USP17 inh: blocks human USP17 ubiquitin-rhodamine cleavage. purified USP17, Ub-rhodamine cleavage fluorescence, 3 h. 47,000 tested, 6.5% active. AID 1645855. A8MUK1. inhibition, % at 50 µM
USP28 block: inhibitors of human USP28 deubiquitinase. purified USP28, Ub-rhodamine cleavage fluorescence, 30 min. inhibition, % at 25 µM. 47,000 tested, 3% active. AID 1645857
An asterisk follows results filed as active; x = no result shown. Hits are enriched below; roughly 13% of the tested compounds scored in any of these assays. Cut-off read from the data, not from the text of the source: active = inhibition above about 30%; inactive = the rest.

SMILES	USP30 block	USP8 block	USP10 inh	USP17 inh	USP28 block
Cc1ccc(Nc2nc(NCc3ccco3)c3ccccc3n2)cc1	60*	31*	9	82*	67*
CC1CS(=O)(=O)N(c2ccc(C(=O)Nc3ccc4c(c3)OCCO4)cc2)C1=O (stereo not drawn)	17	3	2	56*	79*
Cc1cc(N2CC(C)OC2=O)nc(C2CCN(C(=O)C(C)(C)C)CC2)n1 (stereo not drawn)	16	12	1	10	4
COc1cccc(-c2cc(CC(=O)Nc3ccc(C(N)=O)cc3)no2)c1	-33	40*	4	-3	18
CC(C)CCN1C[C@H]2CCN(C(=O)c3ccccc3)CC[C@H]2S1(=O)=O	8	4	1	0	9
O=C(c1cc(-c2csc(-c3cnccn3)n2)n2ccccc12)N1CCCC1	-470	-46	-7	-81	-161
O=C(c1ccc2nc[nH]c2c1)N1CCCC(O)(CN2CCC(F)(F)CC2)CC1 (stereo not drawn)	22	23	-2	11	11
O=C(NC1CCCC1)c1ccc(Cn2c(=O)c3ccccc3n(Cc3cc(=O)n4ccccc4n3)c2=O)cc1	2	17	13	27	11
Cc1c(Cl)cccc1NS(=O)(=O)c1ccc(NC(=O)Nc2ccccc2)cc1	34*	-18	8	39*	4
COc1cccc2c1C(=O)c1ccc3c(c1C2=O)C(=O)C[C@@H](C)[C@@H]3O	-8	17	-2	45*	10
CC(NC(=O)[C@H](C)NC(=O)C1CCN(C(=O)[C@H](Cc2ccccc2)NC(=O)OC(C)(C)C)CC1)c1ccccc1 (stereo partly drawn)	6	-5	-1	-3	6
c1coc(CNc2nnc(-c3nc(C4CC4)no3)c3ccccc23)c1	-19	3	1	1	1
Cc1ccc(C(=O)N2C[C@H](OCc3cccnc3)[C@H]3OCCC[C@H]32)o1	-71	-12	-3	-52	-24
CC1(C(=O)NC2CCCCCC2)Cc2ccccc2C(=O)N1CCN1CCOCC1 (stereo not drawn)	35*	22	0	19	11
COc1ccc(-c2cn(-c3ccc(SC(F)F)cc3)c3[n+]2CCC3)cc1OC	30*	1	1	9	14
CN1[C@@H](CCC(=O)N2CCC(O)CC2)CNC(=O)[C@@H]2[C@H]1CCN2Cc1ncc[nH]1	-19	5	-2	-61	12
COc1ccc(-c2[nH]nc3c2C(c2cc(OC)c(OC)c(OC)c2)CC(=O)O3)cc1 (stereo not drawn)	20	7	6	12	1
Cc1cc2cc(CNC(=O)c3ccccc3C(=O)O)ccc2n1C	-89	56*	-8	5	-19
c1ccc(C(CN2CCOCC2)Nc2ncnc3sccc23)cc1 (stereo not drawn)	-25	6	-8	2	-12
O=C(COc1ccc2ccccc2c1)NCc1nnnn1-c1ccc(F)c(F)c1	9	-22	2	48*	2
CC(C)CCNC(=O)c1cnn2c(C(F)(F)F)cc(-c3ccccc3)nc12	-3	-25	9	-1	-9
Cc1ccccc1NC(=O)Cc1nnc(SCC(=O)Nc2cccc3ccccc23)n1C	-17	-13	-3	3	-24
COc1ccccc1CN1C(=O)c2ccccc2CC1(C)C(=O)NC1CCC(C)CC1 (stereo not drawn)	-4	-19	-2	x	-16
Cc1cc(Cl)ccc1NC(=O)CCS(=O)(=O)c1ccc2c(c1)OCC(=O)N2	-8	1	4	34*	-9
O=C1c2ccccc2C2c3[nH]c4ccccc4c3C(c3ccc4c(c3)OCO4)CN12 (stereo not drawn)	-25	-60	-1	33*	13
SMILES	USP30 block	USP8 block	USP10 inh	USP17 inh	USP28 block
Cc1noc2nc(C)n(CC(=O)NCCC3=CCCCC3)c(=O)c12	14	-1	0	9	6
Cc1ccc(C(=O)Nc2ccc3nccnc3c2)cc1	29	-1	0	6	59*
Cc1c(C(=O)Nc2ccccc2F)nnn1-c1cccc(F)c1	-3	-12	-1	2	27
O=C(C1CCCC1)N(c1cccc(Cl)c1)c1nc2ccccc2s1	20	23	7	x	25
CN1[C@@H](CCC(=O)N2CCC(O)CC2)CNC(=O)[C@@H]2[C@H]1CCN2Cc1ccc(O)cc1	55*	66*	-3	-24	43*
Cc1cc(C)cc(NC(=O)CSc2ccc(-c3ccncc3)nn2)c1	55*	5	-2	-5	19
COc1ccc(NC(=O)Nc2ccc(F)c(-c3nnc(-c4ccccc4)o3)c2)c(OC)c1	40*	7	14	19	3
O=C(c1ccnn1-c1ccc2ccccn12)N1CCCC1	-347	-21	-5	-109	-73
